Compound activity from PubChem BioAssay.
Hits are enriched below; roughly 2.3% of the tested compounds scored in any of these assays.
Bim-Mcl-1: human Bim-Mcl-1 interaction inhibition; Bead-based flow cytometry, Bim peptide-Mcl-1 binding; inhibition, % at 10 µM; actives 0.1% (n = 190,000); AID 1009; in the data active = inhibition above about 40%;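 also: 0% = no compound tracer wells and 100% = peptide blocker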
Target sequence (Q07820 whole entry, looked up): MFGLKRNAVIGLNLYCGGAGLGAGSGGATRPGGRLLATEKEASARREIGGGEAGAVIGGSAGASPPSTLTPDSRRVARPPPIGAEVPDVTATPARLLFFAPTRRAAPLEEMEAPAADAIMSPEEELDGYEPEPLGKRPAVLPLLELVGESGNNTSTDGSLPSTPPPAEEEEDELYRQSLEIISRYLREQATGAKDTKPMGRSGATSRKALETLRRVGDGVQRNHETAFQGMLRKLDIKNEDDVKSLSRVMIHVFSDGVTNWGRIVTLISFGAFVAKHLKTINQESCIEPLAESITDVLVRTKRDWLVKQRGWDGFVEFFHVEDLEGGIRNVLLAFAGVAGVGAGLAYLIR
GLD-1 RNA inh: GLD-1-TGE RNA interaction inhibition (C. elegans) | purified GLD-1 + fluorescein TGE RNA, fluorescence polarization | actives 0.44% (n = 320,000) | inhibition, % at 5.96 µM;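 active = percent inhibition above a per-plate cutoff, the plate mean of test compounds plus 3 SD, cut at about 30% in these data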;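 also: 0% = DMSO wells with GLD-1 and probe and 100% = wells lacking GLD-1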
Mcl1-Bid inh: disrupts binding of human Mcl-1 to Bid peptide; Q07820; TR-FRET Mcl-1/Bid-Dy647 peptide binding, 1536-well; inhibition, % at 21.7 µM; actives 0.97% (n = 220,000); AID 1021;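 active = compounds that cut the binding signal by more than half at the single screening dose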;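 also: His-tagged Mcl-1 with europium anti-His antibody binding Bid BH3 peptide; 0% = Mcl-1 plus peptide wells and 100% = peptide-only wells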
MCL1 BIM primary: inhibitors of human MCL1 binding to BIM-BH3 peptide | GST-MCL1 / FITC-Bim-BH3 fluorescence polarization | Q07820 | AID 2057 | actives 0.68% (n = 320,000) | inhibition, % at 10.9 µM;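 active = inhibition above the mean inhibition of all tested compounds plus 3 SD, set per campaign, cut at about 40% in these data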;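 also: 0% = DMSO wells and 100% = unlabeled Bim-BH3 peptide control; higher means more loss of mP so more displacement of Bim peptide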
BCLXL inh: Bcl-xL (human) inhibition; Q07817; GST-Bcl-xL / FITC-Bim BH3 peptide fluorescence polarization; inhibition, % at 10.9 µM; actives 0.7% (n = 320,000); AID 2129;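 active = inhibition above the mean of all tested compounds plus 3 SD, cutoff set per campaign, cut at about 30% in these data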;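 also: 0% = DMSO wells and 100% = unlabeled Bim-BH3 peptide competitor; inhibitors lower millipolarization by displacing the labeled peptide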
Target sequence (Q07817 whole entry, looked up): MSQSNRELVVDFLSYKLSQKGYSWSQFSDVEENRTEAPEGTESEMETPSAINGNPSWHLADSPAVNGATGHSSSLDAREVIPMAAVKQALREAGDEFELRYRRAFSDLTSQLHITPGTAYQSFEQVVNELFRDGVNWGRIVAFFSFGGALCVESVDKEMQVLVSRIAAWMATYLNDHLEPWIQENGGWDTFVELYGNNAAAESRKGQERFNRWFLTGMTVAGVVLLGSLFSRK
Mcl1-Noxa inh: Mcl-1/Noxa interaction inhibition; actives 1.5% (n = 220,000); inhibition, % at 21.7 µM; TR-FRET Mcl-1/Noxa peptide binding, 2 h; Q07820;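 active = compounds that cut the protein-peptide binding signal by more than 50% relative to plate controls in a single-dose test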;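 also: His-tagged Mcl-1 with rhodamine Noxa BH3 peptide and terbium anti-His antibody; 0% = Mcl-1 plus Noxa peptide wells and 100% = peptide-only wells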
Bcl-xL conf: counter-screen for MCL1 inhibitors: confirmation of human Bcl-xL inhibitors; actives 54% (n = 1,700); GST-Bcl-xL / FITC-Bim BH3 peptide FP binding; shares compounds with MCL1 BIM primary; inhibition, % at 10.9 µM;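 active = inhibition above a cutoff equal to the mean inhibition of all tested compounds plus 3 SD, cut at about 30% in these data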;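 also: 0% = DMSO wells and 100% = unlabeled Bim BH3 control peptide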
MCL1 BIM confirm: MCL1-BIM-BH3 interaction inhibition, confirmation; shares compounds with MCL1 BIM primary; GST-MCL1 / FITC-Bim-BH3 fluorescence polarization; inhibition, % at 10.9 µM; actives 61% (n = 1,700); AID 2168;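 active = inhibition above the average of all tested compounds plus 3 SD, cut at about 40% in these data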;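 also: 0% = DMSO wells and 100% = unlabeled Bim-BH3 control peptide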
Active calls of the source: *; / = no result given; + = active, no number.

SMILES	Bim-Mcl-1	GLD-1 RNA inh	Mcl1-Bid inh	MCL1 BIM primary	BCLXL inh	Mcl1-Noxa inh	Bcl-xL conf	MCL1 BIM confirm
O=C(O)CN1C(=O)/C(=C\c2cc(Br)ccc2OCc2ccccc2F)SC1=S	/	-5	/	46*	18	/	20	25
CCC1OC23CCCCC2C(C#N)(C(=N)O3)C1(C#N)C#N (stereo unspecified)	2	57*	-33	78*	77*	29	4	7
O=C(Cn1c(=O)cnc2ccccc21)Nc1cccc(S(=O)(=O)N2CCCCC2)c1	/	-7	/	-33	-22	/	/	/
COC(=O)c1cc2n3ccccc3c(C)c(-c3ccccc3)c-2c1C(=O)OC	-1	86*	-16	119*	110*	-1	111*	140*
O=[N+]([O-])c1c(NCCCO)cc(SCc2ccco2)c2nonc12	-6	5	-82	59*	31*	11	14	12
COc1ccc(NC(=O)CNc2cc(C)ccc2C)cc1S(=O)(=O)N1CCOCC1	/	-3	/	-1	2	/	/	/
CCOc1ccc(C(=O)Nc2cccc(C(=O)O)c2)cc1Cl	3	2	-29	-6	1	-1	/	/
COc1ccc(OC)c(-c2c3cc(O)c(=O)cc-3oc3cc(O)c(O)cc23)c1	-116	76*	-1	118*	111*	91*	120*	133*
COc1ccccc1-n1c(C)c2c(OC)cccc(=O)c2c1C	0	30	-39	40*	39*	23	21	24
COCC(COS(N)(=O)=O)Cc1ccccc1 (stereo unspecified)	/	6	/	2	5	/	/	/
CC(C)c1ccc(C2(C)NC(=O)N(CC(=O)NCC3COc4ccccc4O3)C2=O)cc1 (stereo unspecified)	/	3	/	1	0	/	/	/
O=C(N/N=C/c1ccncc1)c1cccc(S(=O)(=O)Nc2ccc(Cl)cc2)c1	/	3	79*	52*	-3	3	-1	74*
COc1ccccc1N1CCN(CC(=O)Nc2ccc(S(=O)(=O)N3CCCCCC3)cc2)CC1	/	9	/	1	0	/	/	/
COCc1ccc(C(=O)N2CCCC(CNC(=O)c3ccc(F)cc3)C2)o1 (stereo unspecified)	/	3	/	5	1	/	/	/
Cc1ccc(C)c(NC(=O)CN(C)C(=O)c2cccc(-n3cccc3)c2)c1	/	3	/	46*	9	/	10	64*
O=C(O)c1ccc(N2C(=O)/C(=C/C=C/c3ccccc3)SC2=S)cc1	-2	0	-56	40*	16	1	6	14
CC(=O)Nc1ccc(NC(=O)CCCCCN2C(=O)c3ccccc3C2=O)cc1	-4	7	-19	15	6	-5	/	/
CCCc1cc(=O)[nH]c(SCC)n1	-1	-2	-33	3	3	-22	/	/
O=c1[nH]c(-[n+]2ccccc2)c(/C=N/NC([S-])=Nc2ccccc2)s1	/	143*	-13	183*	164*	13	110*	127*
CSc1nc(N(C)CCO)c2sc3nc(-c4ccco4)c4c(c3c2n1)CCC4	8	2	93*	75*	17	103*	36*	76*
COc1cc(C2C(C#N)=C(N)N(N(C)C)C3=C2C(=O)CC(C)(C)C3)cc(OC)c1OC (stereo unspecified)	/	0	/	6	7	/	/	/
O=C1CCCC(O)=C1N=Nc1cccc(C(=O)O)c1	0	-7	-43	40*	15	57*	11	35
Cc1ccc2c(c1)c1nc3ccccc3nc1n2C	/	19	/	76*	58*	/	84*	136*
C=CCNS(=O)(=O)c1cccc2cc(C(=O)O)c(O)cc12	1	9	-7	97*	14	9	30	39
CN1CCN(/N=C/c2c3ccccc3c(Cl)c3ccccc23)CC1	0	77*	-6	127*	111*	11	22	27
SMILES	Bim-Mcl-1	GLD-1 RNA inh	Mcl1-Bid inh	MCL1 BIM primary	BCLXL inh	Mcl1-Noxa inh	Bcl-xL conf	MCL1 BIM confirm
O=C(O)c1cc(N=Nc2c(O)[nH]c3ccc([N+](=O)[O-])cc23)ccc1Cl	/	6	/	10	14	/	/	/
C=CC(=O)N(CCC)C(c1ccccc1)c1ccccc1OC (stereo unspecified)	/	9	/	5	2	/	/	/
O=C(COC(=O)CNC(=O)c1ccccc1Cl)Nc1ccccc1Cl	/	0	/	0	3	/	/	/
O=c1oc2ccccc2c(Nc2ccccc2O)c1[N+](=O)[O-]	-2	3	-20	6	4	14	/	/
O=C(CCCSc1ccccc1)Nc1ccc(Cl)c(S(=O)(=O)N2CCOCC2)c1	/	6	/	0	-4	/	/	/
CCOC(=O)c1cc2c(ccn2C)n1CC(=O)N1CCN(c2ccc(F)cc2)CC1	2	8	-97	-1	0	12	/	/
CS(=O)(=O)CCC(C(=O)Nc1ccc2c(c1)OCO2)N1Cc2ccccc2C1=O (stereo unspecified)	/	-2	/	7	1	/	/	/
COc1ccc(Cl)cc1-n1c(C)cc(C(=O)O)c1C	-170	3	-73	-11	-2	0	/	/
COc1cccc(C(=O)NNC2=CC(=O)CC(C)(C)C2)c1	-1	26	-67	7	2	-16	/	/
C#CCN1C(=O)S/C(=C\c2ccc(N3CCOCC3)cc2C)C1=O	0	-47	-6	70*	-9	-5	121*	153*
CCOC(=O)N1CCN(c2c(NCCCN(CC)CC)c(=O)c2=O)CC1	-4	-2	-27	7	-1	3	/	/
N#CC1=C(N)Oc2cc(O)c(Cl)cc2C1c1ccccc1F (stereo unspecified)	/	59*	/	57*	78*	/	91*	118*
CN1c2ccccc2C(C)(C)[C@]12C=Cc1cc(O)ccc1O2	0	26	-67	15	13	46	/	/
Cc1ccc(C(=O)OCC(=O)NC(=O)c2ccc(C(C)(C)C)cc2)c(O)c1	/	26	/	70*	62*	/	-4	-6
Cc1cc(N2CCN(C)CC2)nc2ccc(NC(=S)N3CCCCC3)cc12	-1	/	-93	/	/	24	/	/
CCC(C)[C@H]1CNCCN1CCC12CC3CC(CC(C3)C1)C2 (stereo partly specified)	/	9	/	5	5	/	/	/
